This is an account of results in ChEMBL document CHEMBL1961873, “Compounds: GSK PKIS; Assays: Nanosyn kinase panel” (2012).

The target of assay [1] is Glycogen synthase kinase-3 beta (Homo sapiens) (UniProt P49841). As to conditions: at 1 µM.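 Note: reported values are mean percent inhibition of GSK3B.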
Assay [2] deals with Homeodomain-interacting protein kinase 1 (Homo sapiens) (UniProt Q86Z02). As to conditions: at 0.1 µM.
Assay [3] shares this target. As to conditions: at 1 µM.
Assay [4] has as its target T1, Homeodomain-interacting protein kinase 4 (Homo sapiens) (UniProt Q8NE63).
T1 sequence (whole entry): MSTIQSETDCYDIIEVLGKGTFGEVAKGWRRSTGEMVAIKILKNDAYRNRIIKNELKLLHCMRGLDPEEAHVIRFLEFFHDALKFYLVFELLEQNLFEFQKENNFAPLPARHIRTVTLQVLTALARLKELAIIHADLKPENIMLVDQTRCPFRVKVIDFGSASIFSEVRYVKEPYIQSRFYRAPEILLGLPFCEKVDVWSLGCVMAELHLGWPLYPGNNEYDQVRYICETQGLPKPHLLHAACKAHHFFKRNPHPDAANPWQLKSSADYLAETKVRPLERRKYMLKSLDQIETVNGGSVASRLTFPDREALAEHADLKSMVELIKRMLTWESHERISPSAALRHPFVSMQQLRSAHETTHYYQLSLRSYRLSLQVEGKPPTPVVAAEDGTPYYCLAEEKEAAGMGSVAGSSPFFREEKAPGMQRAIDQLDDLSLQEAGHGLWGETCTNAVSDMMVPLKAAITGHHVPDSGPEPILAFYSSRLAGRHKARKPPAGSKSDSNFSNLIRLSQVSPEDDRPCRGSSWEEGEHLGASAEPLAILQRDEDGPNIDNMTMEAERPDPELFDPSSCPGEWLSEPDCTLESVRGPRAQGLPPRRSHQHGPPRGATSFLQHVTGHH
As to conditions: at 0.1 µM.

In assay [5] the target is T1, Homeodomain-interacting protein kinase 4 (Homo sapiens). The following applies: at 1 µM.
For assay [6], the target named is Mitogen-activated protein kinase 9 (Homo sapiens) (UniProt P45984). The following applies: at 0.1 µM.
Sequence of Mitogen-activated protein kinase 9 (Homo sapiens) (P45984 whole entry, looked up): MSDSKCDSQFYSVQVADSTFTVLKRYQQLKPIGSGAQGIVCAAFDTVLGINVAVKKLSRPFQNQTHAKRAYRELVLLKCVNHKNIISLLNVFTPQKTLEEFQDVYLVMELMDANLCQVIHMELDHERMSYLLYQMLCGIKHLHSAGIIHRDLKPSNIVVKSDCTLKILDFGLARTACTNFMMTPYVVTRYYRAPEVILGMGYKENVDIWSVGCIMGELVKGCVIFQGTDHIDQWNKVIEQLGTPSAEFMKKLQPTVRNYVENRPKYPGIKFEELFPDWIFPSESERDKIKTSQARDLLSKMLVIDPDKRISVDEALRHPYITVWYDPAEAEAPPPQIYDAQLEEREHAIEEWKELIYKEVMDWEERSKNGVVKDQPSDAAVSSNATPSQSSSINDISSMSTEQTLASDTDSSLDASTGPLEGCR
Assay [7] shares this target. As to conditions: at 1 µM.
For assay [8], the target named is Mitogen-activated protein kinase 1 (Homo sapiens) (UniProt P28482). As to conditions: at 0.1 µM.
Sequence of Mitogen-activated protein kinase 1 (Homo sapiens) (P28482 whole entry): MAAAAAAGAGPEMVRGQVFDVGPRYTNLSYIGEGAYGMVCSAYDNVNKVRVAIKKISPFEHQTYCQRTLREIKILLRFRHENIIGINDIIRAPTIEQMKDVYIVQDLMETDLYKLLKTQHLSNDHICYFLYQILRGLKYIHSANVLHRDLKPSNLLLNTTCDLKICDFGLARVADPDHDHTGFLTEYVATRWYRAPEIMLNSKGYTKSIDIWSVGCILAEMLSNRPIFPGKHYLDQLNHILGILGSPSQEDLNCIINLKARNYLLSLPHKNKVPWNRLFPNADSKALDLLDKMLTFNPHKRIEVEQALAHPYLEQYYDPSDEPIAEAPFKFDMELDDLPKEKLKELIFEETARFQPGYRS
Assay [9] has the same target. As to conditions: at 1 µM.
In assay [10] the target is Mitogen-activated protein kinase 3 (Homo sapiens) (UniProt P27361). The following applies: at 0.1 µM.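 Note: each value is a mean inhibition figure.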
Sequence of Mitogen-activated protein kinase 3 (Homo sapiens) (P27361 whole entry): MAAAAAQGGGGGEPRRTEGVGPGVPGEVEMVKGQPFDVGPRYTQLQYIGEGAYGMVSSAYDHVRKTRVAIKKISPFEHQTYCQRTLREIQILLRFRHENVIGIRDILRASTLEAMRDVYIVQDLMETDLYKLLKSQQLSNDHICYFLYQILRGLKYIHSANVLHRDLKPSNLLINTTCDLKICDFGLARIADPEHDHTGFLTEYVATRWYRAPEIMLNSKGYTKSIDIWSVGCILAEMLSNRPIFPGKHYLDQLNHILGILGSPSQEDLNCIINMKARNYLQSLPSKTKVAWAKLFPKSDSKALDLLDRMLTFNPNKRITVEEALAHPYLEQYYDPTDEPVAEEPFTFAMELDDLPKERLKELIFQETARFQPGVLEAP

Sequence of Glycogen synthase kinase-3 beta (Homo sapiens) (P49841 whole entry, looked up): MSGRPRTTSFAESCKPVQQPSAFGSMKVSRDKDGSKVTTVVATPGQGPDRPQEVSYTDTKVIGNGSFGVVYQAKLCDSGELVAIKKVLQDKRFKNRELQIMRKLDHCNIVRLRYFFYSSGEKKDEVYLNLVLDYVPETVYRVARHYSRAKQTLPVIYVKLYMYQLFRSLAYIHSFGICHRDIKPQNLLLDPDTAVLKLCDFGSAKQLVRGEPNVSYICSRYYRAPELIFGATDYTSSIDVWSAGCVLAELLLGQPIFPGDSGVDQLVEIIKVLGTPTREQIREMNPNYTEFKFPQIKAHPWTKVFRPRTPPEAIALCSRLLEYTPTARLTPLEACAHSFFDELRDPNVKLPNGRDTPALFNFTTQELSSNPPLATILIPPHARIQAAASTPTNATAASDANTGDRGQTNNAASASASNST
Sequence of Homeodomain-interacting protein kinase 1 (Homo sapiens) (Q86Z02 whole entry, looked up): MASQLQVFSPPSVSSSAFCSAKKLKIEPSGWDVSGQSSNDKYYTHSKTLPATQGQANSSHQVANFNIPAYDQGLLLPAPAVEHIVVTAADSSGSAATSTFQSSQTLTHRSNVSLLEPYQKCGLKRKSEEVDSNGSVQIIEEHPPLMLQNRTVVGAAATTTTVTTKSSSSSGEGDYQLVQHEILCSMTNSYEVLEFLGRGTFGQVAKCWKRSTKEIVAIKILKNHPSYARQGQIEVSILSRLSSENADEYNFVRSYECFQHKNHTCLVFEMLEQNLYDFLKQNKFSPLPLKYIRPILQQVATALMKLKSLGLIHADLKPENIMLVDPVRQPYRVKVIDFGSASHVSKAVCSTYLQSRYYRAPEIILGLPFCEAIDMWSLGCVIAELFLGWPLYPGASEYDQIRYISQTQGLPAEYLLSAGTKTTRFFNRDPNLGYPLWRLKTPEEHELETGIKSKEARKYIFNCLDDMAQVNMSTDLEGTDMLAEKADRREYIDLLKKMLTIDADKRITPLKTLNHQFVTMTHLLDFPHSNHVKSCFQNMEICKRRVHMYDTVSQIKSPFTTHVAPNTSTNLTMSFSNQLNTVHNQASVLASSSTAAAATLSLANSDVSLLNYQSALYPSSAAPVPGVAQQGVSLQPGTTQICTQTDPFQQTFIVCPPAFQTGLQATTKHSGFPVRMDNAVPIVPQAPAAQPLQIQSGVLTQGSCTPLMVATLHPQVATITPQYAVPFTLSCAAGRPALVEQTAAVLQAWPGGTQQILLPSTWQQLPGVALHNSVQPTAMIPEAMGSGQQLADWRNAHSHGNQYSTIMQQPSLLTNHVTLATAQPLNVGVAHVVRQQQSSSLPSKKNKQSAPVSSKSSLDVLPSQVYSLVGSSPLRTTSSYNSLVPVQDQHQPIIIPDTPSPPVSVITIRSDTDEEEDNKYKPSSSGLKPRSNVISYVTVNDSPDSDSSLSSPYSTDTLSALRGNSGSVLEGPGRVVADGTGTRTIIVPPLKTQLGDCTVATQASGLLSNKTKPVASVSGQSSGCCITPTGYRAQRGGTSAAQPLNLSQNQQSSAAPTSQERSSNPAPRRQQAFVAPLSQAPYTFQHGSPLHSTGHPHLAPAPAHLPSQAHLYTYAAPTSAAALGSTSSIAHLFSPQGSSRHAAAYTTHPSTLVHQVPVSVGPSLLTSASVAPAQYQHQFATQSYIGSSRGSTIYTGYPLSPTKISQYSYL

One may read the inhibition as the drop in the measured response relative to a control, in per cent. For `COc1cc2ncn(-c3cc(OCc4ccccc4C(F)(F)F)c(C(N)=O)s3)c2cc1OC`, the inhibition in [1] is 7.21%; in assay [2], -1.28%; in assay [3], 4.22%; in assay [4], 10.1%; in [5], 40.6%; in [6] it was 1.63%. In addition, the inhibition came out at 2.16% in assay [7], 4.18% in assay [8], 6.38% in assay [9] and 5.3% in [10].

Take `COC(=O)Nc1nc2cc(Oc3ccc(NC(=O)Nc4cccc(C(=O)O)c4)cc3)ccc2[nH]1`: the inhibition in assay [1] was 2.13%; in [2], -2.08%; in assay [3], 0.32%; in [4] it was 0.29%; in [5] it was 3.06%; in [6] it was -0.11%. The inhibition was -0.13% in [7], 0.56% in [8], 0.1% in assay [9] and 0.92% in assay [10].

As for `COc1cc(C=NNc2ncnc3c2cnn3-c2ccccc2)ccc1O`, the inhibition in [1] came to 78.1%; in assay [2] it was 3.83%; in assay [3], 28.3%; in [4], 10.8%; in [5] it was 39.6%; in [6] it was 2.12%. Further, the inhibition in [7] was 6.67%; in [8], 2.39%; in assay [9], 2.08%; in assay [10] it was 1.28%.

On to `O=C1NC(=O)C(c2ccc(Cl)cc2)=C1Nc1ccc(Cl)c(C(=O)O)c1`, for which the inhibition in assay [2] is 2.13%; in [3], 4.29%; in assay [4] it was 1.76%; in [5], 1.98%; in assay [6] it was 0.98%; in assay [7], 5.72%. The inhibition was -5.59% in assay [9] and -1.99% in assay [10].

For the compound `CCCN1CCC=C(c2ccc(Nc3nc(Nc4ccccc4C(N)=O)c4cc[nH]c4n3)c(C)c2)C1`, the inhibition in [1] worked out at 17.1%; in assay [2] it was 16.3%; in [3], 59.6%; in assay [4], 15.1%; in assay [5] it was 56.5%; in [6] it was 46.5%. Also, the inhibition came to 84.9% in assay [7], 6.87% in assay [8], 29.5% in [9] and 6.39% in assay [10].

Regarding `O=C1NC(=O)C(c2cccc(Cl)c2)=C1Nc1ccc(O)c(Cl)c1`, the inhibition is -2.68% in [2]; 1.28% in [3]; -1.68% in assay [4]; 0.62% in assay [5]; 3.34% in assay [6]; 1.38% in [7]. Besides, the inhibition in [8] is -0.66%; in [9], 1.91%; in [10], 2.05%.

`O=C(Nc1n[nH]c2nc(-c3ccco3)c(Br)cc12)C1CC1`: the inhibition in assay [2] was -1.07%; in assay [3], 3.67%; in assay [4] it was 0.54%; in [5], 2.1%; in assay [6], 2.66%; in [7], 3.7%. The inhibition in [8] is -0.07%; in [9], 5.13%; in [10], 5.33%.

Regarding `CCn1c(-c2nonc2N)nc2cncc(C(=O)N3CCNCC3)c21`, the inhibition in assay [1] is 1.94%; in assay [2], -1.03%; in assay [3], 0.35%; in assay [4], -0.43%; in assay [5], 0.6%; in assay [6], 5.31%. For the same compound, the inhibition in assay [7] came out at 8.83%; in assay [8], 8.16%; in assay [9], 7.48%; in [10] it was 6.65%.

For `COc1cc2ncn(-c3cc(O[C@@H](C)c4ccccc4Cl)c(C(N)=O)s3)c2cc1OC`, the inhibition was 5.97% in assay [1]; -0.99% in assay [2]; 4.95% in [3]; 2.88% in assay [4]; 22.1% in assay [5]; 2.45% in assay [6]. Further, the inhibition in assay [7] is 8.24%; in assay [8] it was 5.66%; in assay [9], 6.55%; in assay [10] it was 4.78%.

As to `CN(C)c1cc2c(Nc3ccc4nc(Cc5ccccc5)[nH]c4c3)ncnc2cn1`, the inhibition came to 2.68% in assay [1]; 0.23% in [2]; 2.19% in assay [3]; 2.51% in assay [4]; 4.06% in assay [5]; 10.2% in assay [6]. Also, the inhibition was found to be 1.8% in [7], 4.86% in assay [8], 6.26% in assay [9] and 3.48% in assay [10].

Regarding `COc1cc2ncn(-c3cc(O[C@H](C)c4ccccc4Cl)c(C(N)=O)s3)c2cc1OC`, the inhibition is 23% in [1]; 3.82% in [2]; 12.1% in assay [3]; 11.2% in assay [4]; 30.2% in assay [5]; 2.72% in assay [6]. In addition, the inhibition turned out to be 3.88% in assay [7], 5.57% in assay [8], 4.8% in assay [9] and 2.92% in assay [10].

With `Cc1cccc(-c2n[nH]cc2-c2ccc3ncccc3n2)n1`, the inhibition was 0.05% in assay [1]; -0.8% in [2]; 6.4% in [3]; -0.32% in assay [4]; 0.37% in [5]; 1.26% in assay [6]. In addition, the inhibition is -0.31% in assay [7], 0.39% in assay [8], 1.2% in [9] and 3.13% in assay [10].

For `CCn1c(-c2nonc2N)nc2cnc(Oc3cccc(NC(=O)c4ccc(OCCN5CCOCC5)cc4)c3)cc21`, the inhibition in assay [1] turned out to be 53.9%; in [2], 1.81%; in [3], 11.5%; in [4], 0.11%; in assay [5], 10.4%; in [6], 3.93%. The inhibition in assay [7] was 5.85%; in [8], 3.22%; in assay [9], 4.07%; in [10] it was 2.43%.

For `Nc1ncnc2occ(-c3ccc(NC(=O)Nc4cc(C(F)(F)F)cc(C(F)(F)F)c4)cc3)c12`, the inhibition in assay [1] stood at 7.52%; in [2], 0.45%; in [3], 11.7%; in [4], 14.4%; in [5] it was 63.3%; in [6], 2.13%. Also, the inhibition in assay [7] is 6.77%; in [8] it was 2.73%; in assay [9], 1.95%; in [10] it was 0.6%.
